A number with no mark means an inactive call. Results filed as inconclusive are left out. A call without a number means that no potency is given here. The source made the active and inactive calls. Calls come from the whole dose curve.
Tests used:
[1] = biological target: Acetylcholinesterase (Homo sapiens) (UniProt P22303); assay: Acetylcholinesterase (AChE) small molecule antagonists: colormetric cell-based qHTS assay (AID 1347395); note: nearly all actives have a fitted effect of over 30% in size; note: potency is the fitted concentration of half-maximal effect
Chain of Acetylcholinesterase (Homo sapiens) (P22303 whole entry, looked up): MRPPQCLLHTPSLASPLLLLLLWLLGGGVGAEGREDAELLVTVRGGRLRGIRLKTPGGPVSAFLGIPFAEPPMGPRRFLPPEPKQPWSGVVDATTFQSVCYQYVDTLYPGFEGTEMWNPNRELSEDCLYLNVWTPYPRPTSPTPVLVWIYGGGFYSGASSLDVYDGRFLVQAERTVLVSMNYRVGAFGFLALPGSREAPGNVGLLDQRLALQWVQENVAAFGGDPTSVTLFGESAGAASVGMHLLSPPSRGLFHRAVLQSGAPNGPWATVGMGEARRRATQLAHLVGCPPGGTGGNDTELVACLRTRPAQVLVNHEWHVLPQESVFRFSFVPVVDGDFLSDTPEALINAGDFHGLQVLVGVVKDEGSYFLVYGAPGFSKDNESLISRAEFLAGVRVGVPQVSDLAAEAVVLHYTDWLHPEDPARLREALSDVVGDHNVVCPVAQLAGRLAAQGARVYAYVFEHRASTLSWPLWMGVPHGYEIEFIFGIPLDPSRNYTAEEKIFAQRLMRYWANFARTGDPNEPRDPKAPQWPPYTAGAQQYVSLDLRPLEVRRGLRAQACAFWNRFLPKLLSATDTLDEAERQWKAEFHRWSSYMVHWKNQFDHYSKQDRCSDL
Procedure, shortened: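 AChE inhibition read colorimetrically via DTNB–thiocholine in SH-SY5Y cells. Compound 30 min, substrate 90 min, both 37 C.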

[2] = biological target: Acetylcholinesterase (Homo sapiens) (UniProt P22303); assay: Acetylcholinesterase (AChE) small molecule antagonists: fluorescence cell-based qHTS assay (AID 1347398); settings: Potency: AChE activity; outcome: AChE activity; note: nearly all actives have a fitted effect of over 50% in size; note: potency is the fitted concentration of half-maximal effect
Procedure, shortened: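 Fluorimetric cell-based assay: intact SH-SY5Y cells, 30 min compound preincubation at 37 C, acetylthiocholine substrate with thiol probe Thiolite Green, 40 min RT development, fluorescence 490/520 nm.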

[3] = biological target: Acetylcholinesterase (Homo sapiens) (UniProt P22303); assay: Acetylcholinesterase (AChE) small molecule antagonists: enzyme-based qHTS assay with human liver microsomes (AID 1347399); settings: Potency: qHTS inhibition; outcome: qHTS inhibition; note: nearly all actives have a fitted effect of over 60% in size
Procedure, shortened: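 Recombinant human AChE (50 mU/mL in the enzyme mix) and human liver microsomes (0.25 mg/mL final) were preincubated with compound and NADPH (0.25 mg/mL final) for 30 min at 37 C. Acetylthiocholine/DTNB was then added; thiocholine was read colorimetrically after 10 min at room temperature.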

Structure (SMILES) | Potency [1] | Potency [2] | Potency [3] | outcome [3] | activity change, negative = inhibition [3]
CCN(CC)c1ccc(N)cc1 | 32.6 µM (active) | 32.6 µM (active) | inactive |  | 
COc1ccc(OC(=O)N(CC(=O)O)Cc2ccc(OCCc3nc(-c4ccccc4)oc3C)cc2)cc1 | inactive | inactive | inactive |  | 
CCCCCCCCCCC=O | inactive | inactive | inactive |  | 
CCN(CC)c1cccc(O)c1 | 36.3 µM (active) | 32.4 µM (active) | inactive |  | 
CCOC(=O)CCc1ccccc1 | inactive | inactive | inactive |  | 
CCCN1C[C@H](CSC)C[C@@H]2c3cccc4[nH]cc(c34)C[C@H]21 | 5.5 µM (active) | 12.3 µM (active) |  | inactive | 
CN(C)CCOc1ccc(/C(=C(/CCCl)c2ccccc2)c2ccccc2)cc1 | inactive | inactive | inactive |  | 
CCCCOC(=O)C(C)CC (centres undefined) | inactive | inactive | inactive |  | 
CCN1/C(=C/C=C/c2sc3ccccc3[n+]2CC)Sc2ccccc21 | 10.7 µM (active) | 6.74 µM (active) |  |  | 4.36% [at 23.6 µM]
CCOc1ccc2nc3cc(N)ccc3c(N)c2c1 | 17.4 µM (active) | 13.8 µM (active) | inactive |  | 
CC[C@H](NC(=O)c1cc(F)ccc1NS(=O)(=O)c1cccc2cccnc12)c1ccccc1 | inactive | inactive | inactive |  | 
NC(=O)C1(N2CCCCC2)CCN(CCCN2c3ccccc3CCc3ccc(Cl)cc32)CC1 | inactive | inactive | inactive |  | 
O=C1c2ccccc2C(=O)c2c(Cl)cccc21 | inactive | inactive | inactive |  | 
CCN(CC)c1ccc2c(-c3ccc(S(=O)(=O)O)cc3S(=O)(=O)[O-])c3ccc(=[N+](CC)CC)cc-3oc2c1 | inactive | 41.2 µM (active) | inactive |  | 
Cc1nc2ccccn2c(=O)c1CCN1CCC(C(=O)c2ccc(F)cc2)CC1 | 24.5 µM (active) | 7.76 µM (active) | inactive |  | 
CCN(C(=O)N(CC)c1ccccc1)c1ccccc1 | inactive | inactive | inactive |  | 
COc1cccc(OC)c1C(=O)O | inactive | inactive | inactive |  | 
CN(C)CCCNCCCN | 35.4 µM (active) | 35.4 µM (active) | inactive |  | 
